DT40 TDP1 CPT – qHTS for Inhibitors of human tyrosyl-DNA phosphodiesterase 1 (TDP1): qHTS in cells in presence of CPT; chicken DT40 Tdp1-/-;hTDP1 cells + 20 nM CPT, ATP luminescence, 48 h; Potency, µM (series often up to 46.2 µM), actives largely listed as inhibitors; hit rate 12% among 420,000; AID 686979, 2013; also: nearly all actives have a fitted effect of over 55% in size
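Chicken DT40 Tdp1-/- cells complemented with human TDP1, 400 cells/well, exposed to compounds plus 20 nM camptothecin for at least 48 h at 37 C; viability read as ATP content by CellTiter-Glo luminescence.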
HepG2 viability – qHTS for Inhibitors of TGF-b: Cytotox Counterscreen; HepG2 CAGA-GFP viability, ATP luminescence, 18 h; Potency, µM (highest dose often 46.1 µM), hits mostly cytotoxic; hit rate 0.76% among 410,000; AID 588856, 2011
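CellTiter-Glo luminescence gave cytotoxicity after 18 hours at 37 degrees C. The cells were HepG2 CAGA-GFP in 1% FBS DMEM, stimulated with 500 pg/mL TGF-beta after compound addition. %Activity was normalised to no-cell wells (complete cell-killing) and DMSO (no toxicity), and curves were fitted and classified.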
TDP1 inh – qHTS Assay for Inhibitors of Tyrosyl-DNA Phosphodiesterase (TDP1) | recombinant TDP1, AlphaScreen DNA substrate cleavage | AID 485290, 2010 | hit rate 0.28% among 350,000 | Tyrosyl-DNA phosphodiesterase 1 (Homo sapiens), Q9NUW8 | Potency, µM (doses to about 130 µM), usual class: inhibitors; also: nearly all actives have a fitted effect of over 40% in size
Target sequence (Q9NUW8 whole entry, looked up): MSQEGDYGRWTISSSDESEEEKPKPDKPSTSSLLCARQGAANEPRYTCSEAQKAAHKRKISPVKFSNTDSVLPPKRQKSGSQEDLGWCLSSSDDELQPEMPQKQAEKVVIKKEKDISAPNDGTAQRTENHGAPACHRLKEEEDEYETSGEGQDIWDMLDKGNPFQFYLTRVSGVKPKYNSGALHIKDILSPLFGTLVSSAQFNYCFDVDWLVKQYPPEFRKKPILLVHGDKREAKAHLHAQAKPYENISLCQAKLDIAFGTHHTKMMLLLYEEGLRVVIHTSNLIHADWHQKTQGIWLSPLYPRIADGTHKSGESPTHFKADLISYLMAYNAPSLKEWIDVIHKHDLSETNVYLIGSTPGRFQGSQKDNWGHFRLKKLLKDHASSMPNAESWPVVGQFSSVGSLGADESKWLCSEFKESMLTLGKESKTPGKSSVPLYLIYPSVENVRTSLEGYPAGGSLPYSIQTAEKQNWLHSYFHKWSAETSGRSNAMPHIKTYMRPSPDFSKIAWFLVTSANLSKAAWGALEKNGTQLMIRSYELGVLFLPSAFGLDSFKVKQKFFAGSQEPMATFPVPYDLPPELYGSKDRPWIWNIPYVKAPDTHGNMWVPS
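Recombinant human Tdp1 (E. coli-expressed, 1 nM final) preincubated with compounds 15 min at room temperature, then 5'-biotin/3'-phosphotyrosine-FITC DNA substrate (15 nM final) added for 5 min. AlphaScreen beads (10 ug/ml final) added 10 min; cleavage lowers signal.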
TDP1 cell noCPT – qHTS for Inhibitors of human tyrosyl-DNA phosphodiesterase 1 (TDP1): qHTS in cells in absence of CPT. AID 686978, 2013. DT40 Tdp1-/- hTDP1 cells, no CPT, ATP luminescence, 48 h. hit rate 15% among 420,000. Potency, µM (titrated, usually from 46.2 µM), hits mostly inhibitors; also: nearly all actives have a fitted effect of over 55% in size
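A cellular qHTS used chicken DT40 cells lacking endogenous Tdp1 but carrying stably transfected human TDP1. Compounds were applied without camptothecin, and cell growth kinetics were judged by ATP-dependent luminescence after ≥48 hr.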
TGFb SMAD3 inh – qHTS for Inhibitors of TGF-b; AID 588855, 2011; Potency, µM (top dose mostly 46.1 µM), most hits filed as inhibitors; hit rate 1.2% among 410,000; HepG2 CAGA-GFP TGF-b/SMAD3 reporter, GFP fluorescence, 18 h; TGF-beta stimulated, 500 pg/mL final; also: nearly all actives have a fitted effect of over 65% in size
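Using HEPG2 CAGA-GFP reporter cells at 1000 cells/well, we pinned test compounds, stimulated with recombinant TGF-beta (500 pg/mL final) and measured total well GFP after 18 h.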
IL1B secr inh – qHTS for Inhibitors of Inflammasome Signaling: IL-1-beta AlphaLISA Primary Screen | THP-1 LPS/ATP IL-1B secretion, AlphaLISA, 16 h; active compounds read low | hit rate 4.7% among 360,000 | activity change, % at 57.5 µM; in the data active = activity change below about -50%; inconclusive = mostly about -30% to -49%
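Secreted IL-1B measured by AlphaLISA bead assay after 16 h compound exposure of THP-1 cells; compounds (final up to 57.5 uM) added 1 h before LPS (250 ng/mL) and ATP (1.25 mM) stimulation; lower signal means less secretion.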
A number is an active result; [ ] = another dose, or the depositor's remark. Shown are actives, neighbours in structure and some others; about 18% of the full set was active somewhere. Unless noted, calls follow the shape of the dose curve; as a rule, active = well fitted curve in the direction sought with a large enough effect; inconclusive = small, poorly fitted or top-dose-only effect, or another doubt; inactive = no such curve, though single readings can be large; an effect the other way counts as inactive or inconclusive.

CCn1c(SCC(=O)N2CCCCC2C)nc2ccsc2c1=O (configuration not stated) was read as DT40 TDP1 CPT 10µM, HepG2 viability inactive, TDP1 inh inactive, TDP1 cell noCPT inconclusive, TGFb SMAD3 inh inactive and IL1B secr inh inactive.
`CCOC(=O)c1nn(-c2ccc(OC)cc2)c(=O)c2c(NC(=O)Cc3ccccc3)scc12` gave TDP1 inh inactive.
Screening N#CC1=C(N)C(C#N)(C#N)C2(C(=O)Nc3ccccc32)C2CCCC=C12 (configuration not stated) returned DT40 TDP1 CPT inactive, HepG2 viability inactive, TDP1 inh inactive, TDP1 cell noCPT inactive, TGFb SMAD3 inh inactive and IL1B secr inh -53.
COC(CNC(=O)c1ccc2c(c1)ncn2-c1cccc(C)c1)OC was read as DT40 TDP1 CPT inactive, HepG2 viability inactive, TDP1 cell noCPT inactive, TGFb SMAD3 inh inactive and IL1B secr inh inactive.
Screening CC(=O)Oc1cc(OC(C)=O)c2c(=O)cc(-c3ccc(OC(C)=O)c(OC(C)=O)c3)oc2c1 returned DT40 TDP1 CPT inconclusive, TDP1 inh inactive and TDP1 cell noCPT 27µM.
COc1cccc(C(=O)N2c3cc(C)ccc3C(C)(c3ccccc3)CC2(C)C)c1 (configuration not stated) was read as DT40 TDP1 CPT inconclusive, HepG2 viability inactive, TDP1 inh inactive[12.3 µM], TDP1 cell noCPT 15µM and TGFb SMAD3 inh inconclusive.
For CCCn1cnc2cc(NC(=O)c3cc(OC)c(OC)c(OC)c3)ccc21 the results were DT40 TDP1 CPT inconclusive, HepG2 viability inactive, TDP1 inh inactive, TDP1 cell noCPT inconclusive and TGFb SMAD3 inh inactive.
Screening Cc1ccc2occ(-c3cc(-c4ccccc4)nc4c3COc3ccccc3-4)c(=O)c2c1 returned DT40 TDP1 CPT inactive, HepG2 viability inactive, TDP1 inh inactive, TDP1 cell noCPT inconclusive and TGFb SMAD3 inh inactive.
Cc1cccc(C2=NN(c3ccccc3)[C@H](CO)[C@H]2c2ccc(F)cc2)c1 was read as DT40 TDP1 CPT inconclusive, HepG2 viability inactive, TDP1 inh inactive, TDP1 cell noCPT inconclusive, TGFb SMAD3 inh 20µM and IL1B secr inh inactive.
Screening COc1ccc(Cl)cc1NC(=O)C1CCCN(c2cc(C)nc3ncnn23)C1 (configuration not stated) returned DT40 TDP1 CPT inconclusive, HepG2 viability inactive, TDP1 inh inactive, TDP1 cell noCPT inconclusive, TGFb SMAD3 inh inactive and IL1B secr inh inactive.
For Cc1cc(Cl)ccc1NC(=O)CN1C(=O)C(=O)N(C2CCCC2)C1=O the results were DT40 TDP1 CPT inactive, HepG2 viability inactive, TDP1 inh inactive, TDP1 cell noCPT inactive, TGFb SMAD3 inh inactive and IL1B secr inh inactive.
For Nc1[nH]c(C(=O)c2ccccc2)c(-c2ccccc2Br)c1C(=O)NCc1ccc(-c2ccccc2)cc1 the results were DT40 TDP1 CPT 23µM, TDP1 cell noCPT 12µM and IL1B secr inh inactive.
`O=C(c1ccc2c(Cl)c3c(nc2c1)CCCC3)N1CCN(c2ccc(F)cc2)CC1` gave DT40 TDP1 CPT 21µM, HepG2 viability inactive, TDP1 inh inactive, TDP1 cell noCPT 18µM, TGFb SMAD3 inh inconclusive and IL1B secr inh inactive.
`CCN(C(=O)C1CCC(CNS(=O)(=O)c2cccc3nsnc23)CC1)c1cccc(C)c1` (configuration not stated) gave DT40 TDP1 CPT inconclusive, HepG2 viability inactive, TDP1 inh inactive, TDP1 cell noCPT 21µM and TGFb SMAD3 inh inconclusive.
CN1C(=O)C2(NC(=O)c3ccccc3N2C)c2ccccc21 (configuration not stated) was read as DT40 TDP1 CPT inactive, HepG2 viability inactive, TDP1 cell noCPT inactive, TGFb SMAD3 inh inactive and IL1B secr inh inactive.
For CC(=O)Nc1cccc(C(=O)OC(C)C(=O)N2CCc3ccccc32)c1 (configuration not stated) the results were DT40 TDP1 CPT 29.1µM, HepG2 viability inactive, TDP1 cell noCPT 4.11µM, TGFb SMAD3 inh inactive and IL1B secr inh inactive.
COc1ccc(Cn2c(SCc3ccc(C(=O)NC4CCCC4)cc3)nc3cccnc32)cc1 was read as DT40 TDP1 CPT inconclusive, HepG2 viability inactive, TDP1 inh inactive, TDP1 cell noCPT 18µM and TGFb SMAD3 inh inactive.

Screening results (PubChem)
